Test results as given in the supplement of paper PMC11001985.
Unmarked numbers belong to inactive results.

Each target was assayed with C#CCNC(=O)CCSSCCC(=O)NCCc1ccc(C=O)c(C=O)c1 (assay: lysine labeling ratio R10:1 (500 µM / 50 µM probe), SILAC-ABPP in living cells; higher = lower intrinsic lysine reactivity toward the probe, active = 2 or less). Conditions: HeLa; probe concentrations 500 vs 50 µM.
Summary of the method: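 Living SILAC light and heavy HeLa cells in PBS at room temperature were treated with an alkyne-tagged, disulfide-linked lysine probe at 50 µM or 500 µM, with forward and reverse label swaps. The mixed lysates were clicked to biotin-azide, digested with trypsin, captured on neutravidin, released with DTT, alkylated and run by LC-MS/MS on a TIMS-TOF Pro. R for each lysine is the filtered median high-probe/low-probe MS1 peptide ratio, taken again as the median over forward and reverse replicates. Any value above 20 is set to 20.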

Chain of UniProt Q15149 (Q15149 whole entry): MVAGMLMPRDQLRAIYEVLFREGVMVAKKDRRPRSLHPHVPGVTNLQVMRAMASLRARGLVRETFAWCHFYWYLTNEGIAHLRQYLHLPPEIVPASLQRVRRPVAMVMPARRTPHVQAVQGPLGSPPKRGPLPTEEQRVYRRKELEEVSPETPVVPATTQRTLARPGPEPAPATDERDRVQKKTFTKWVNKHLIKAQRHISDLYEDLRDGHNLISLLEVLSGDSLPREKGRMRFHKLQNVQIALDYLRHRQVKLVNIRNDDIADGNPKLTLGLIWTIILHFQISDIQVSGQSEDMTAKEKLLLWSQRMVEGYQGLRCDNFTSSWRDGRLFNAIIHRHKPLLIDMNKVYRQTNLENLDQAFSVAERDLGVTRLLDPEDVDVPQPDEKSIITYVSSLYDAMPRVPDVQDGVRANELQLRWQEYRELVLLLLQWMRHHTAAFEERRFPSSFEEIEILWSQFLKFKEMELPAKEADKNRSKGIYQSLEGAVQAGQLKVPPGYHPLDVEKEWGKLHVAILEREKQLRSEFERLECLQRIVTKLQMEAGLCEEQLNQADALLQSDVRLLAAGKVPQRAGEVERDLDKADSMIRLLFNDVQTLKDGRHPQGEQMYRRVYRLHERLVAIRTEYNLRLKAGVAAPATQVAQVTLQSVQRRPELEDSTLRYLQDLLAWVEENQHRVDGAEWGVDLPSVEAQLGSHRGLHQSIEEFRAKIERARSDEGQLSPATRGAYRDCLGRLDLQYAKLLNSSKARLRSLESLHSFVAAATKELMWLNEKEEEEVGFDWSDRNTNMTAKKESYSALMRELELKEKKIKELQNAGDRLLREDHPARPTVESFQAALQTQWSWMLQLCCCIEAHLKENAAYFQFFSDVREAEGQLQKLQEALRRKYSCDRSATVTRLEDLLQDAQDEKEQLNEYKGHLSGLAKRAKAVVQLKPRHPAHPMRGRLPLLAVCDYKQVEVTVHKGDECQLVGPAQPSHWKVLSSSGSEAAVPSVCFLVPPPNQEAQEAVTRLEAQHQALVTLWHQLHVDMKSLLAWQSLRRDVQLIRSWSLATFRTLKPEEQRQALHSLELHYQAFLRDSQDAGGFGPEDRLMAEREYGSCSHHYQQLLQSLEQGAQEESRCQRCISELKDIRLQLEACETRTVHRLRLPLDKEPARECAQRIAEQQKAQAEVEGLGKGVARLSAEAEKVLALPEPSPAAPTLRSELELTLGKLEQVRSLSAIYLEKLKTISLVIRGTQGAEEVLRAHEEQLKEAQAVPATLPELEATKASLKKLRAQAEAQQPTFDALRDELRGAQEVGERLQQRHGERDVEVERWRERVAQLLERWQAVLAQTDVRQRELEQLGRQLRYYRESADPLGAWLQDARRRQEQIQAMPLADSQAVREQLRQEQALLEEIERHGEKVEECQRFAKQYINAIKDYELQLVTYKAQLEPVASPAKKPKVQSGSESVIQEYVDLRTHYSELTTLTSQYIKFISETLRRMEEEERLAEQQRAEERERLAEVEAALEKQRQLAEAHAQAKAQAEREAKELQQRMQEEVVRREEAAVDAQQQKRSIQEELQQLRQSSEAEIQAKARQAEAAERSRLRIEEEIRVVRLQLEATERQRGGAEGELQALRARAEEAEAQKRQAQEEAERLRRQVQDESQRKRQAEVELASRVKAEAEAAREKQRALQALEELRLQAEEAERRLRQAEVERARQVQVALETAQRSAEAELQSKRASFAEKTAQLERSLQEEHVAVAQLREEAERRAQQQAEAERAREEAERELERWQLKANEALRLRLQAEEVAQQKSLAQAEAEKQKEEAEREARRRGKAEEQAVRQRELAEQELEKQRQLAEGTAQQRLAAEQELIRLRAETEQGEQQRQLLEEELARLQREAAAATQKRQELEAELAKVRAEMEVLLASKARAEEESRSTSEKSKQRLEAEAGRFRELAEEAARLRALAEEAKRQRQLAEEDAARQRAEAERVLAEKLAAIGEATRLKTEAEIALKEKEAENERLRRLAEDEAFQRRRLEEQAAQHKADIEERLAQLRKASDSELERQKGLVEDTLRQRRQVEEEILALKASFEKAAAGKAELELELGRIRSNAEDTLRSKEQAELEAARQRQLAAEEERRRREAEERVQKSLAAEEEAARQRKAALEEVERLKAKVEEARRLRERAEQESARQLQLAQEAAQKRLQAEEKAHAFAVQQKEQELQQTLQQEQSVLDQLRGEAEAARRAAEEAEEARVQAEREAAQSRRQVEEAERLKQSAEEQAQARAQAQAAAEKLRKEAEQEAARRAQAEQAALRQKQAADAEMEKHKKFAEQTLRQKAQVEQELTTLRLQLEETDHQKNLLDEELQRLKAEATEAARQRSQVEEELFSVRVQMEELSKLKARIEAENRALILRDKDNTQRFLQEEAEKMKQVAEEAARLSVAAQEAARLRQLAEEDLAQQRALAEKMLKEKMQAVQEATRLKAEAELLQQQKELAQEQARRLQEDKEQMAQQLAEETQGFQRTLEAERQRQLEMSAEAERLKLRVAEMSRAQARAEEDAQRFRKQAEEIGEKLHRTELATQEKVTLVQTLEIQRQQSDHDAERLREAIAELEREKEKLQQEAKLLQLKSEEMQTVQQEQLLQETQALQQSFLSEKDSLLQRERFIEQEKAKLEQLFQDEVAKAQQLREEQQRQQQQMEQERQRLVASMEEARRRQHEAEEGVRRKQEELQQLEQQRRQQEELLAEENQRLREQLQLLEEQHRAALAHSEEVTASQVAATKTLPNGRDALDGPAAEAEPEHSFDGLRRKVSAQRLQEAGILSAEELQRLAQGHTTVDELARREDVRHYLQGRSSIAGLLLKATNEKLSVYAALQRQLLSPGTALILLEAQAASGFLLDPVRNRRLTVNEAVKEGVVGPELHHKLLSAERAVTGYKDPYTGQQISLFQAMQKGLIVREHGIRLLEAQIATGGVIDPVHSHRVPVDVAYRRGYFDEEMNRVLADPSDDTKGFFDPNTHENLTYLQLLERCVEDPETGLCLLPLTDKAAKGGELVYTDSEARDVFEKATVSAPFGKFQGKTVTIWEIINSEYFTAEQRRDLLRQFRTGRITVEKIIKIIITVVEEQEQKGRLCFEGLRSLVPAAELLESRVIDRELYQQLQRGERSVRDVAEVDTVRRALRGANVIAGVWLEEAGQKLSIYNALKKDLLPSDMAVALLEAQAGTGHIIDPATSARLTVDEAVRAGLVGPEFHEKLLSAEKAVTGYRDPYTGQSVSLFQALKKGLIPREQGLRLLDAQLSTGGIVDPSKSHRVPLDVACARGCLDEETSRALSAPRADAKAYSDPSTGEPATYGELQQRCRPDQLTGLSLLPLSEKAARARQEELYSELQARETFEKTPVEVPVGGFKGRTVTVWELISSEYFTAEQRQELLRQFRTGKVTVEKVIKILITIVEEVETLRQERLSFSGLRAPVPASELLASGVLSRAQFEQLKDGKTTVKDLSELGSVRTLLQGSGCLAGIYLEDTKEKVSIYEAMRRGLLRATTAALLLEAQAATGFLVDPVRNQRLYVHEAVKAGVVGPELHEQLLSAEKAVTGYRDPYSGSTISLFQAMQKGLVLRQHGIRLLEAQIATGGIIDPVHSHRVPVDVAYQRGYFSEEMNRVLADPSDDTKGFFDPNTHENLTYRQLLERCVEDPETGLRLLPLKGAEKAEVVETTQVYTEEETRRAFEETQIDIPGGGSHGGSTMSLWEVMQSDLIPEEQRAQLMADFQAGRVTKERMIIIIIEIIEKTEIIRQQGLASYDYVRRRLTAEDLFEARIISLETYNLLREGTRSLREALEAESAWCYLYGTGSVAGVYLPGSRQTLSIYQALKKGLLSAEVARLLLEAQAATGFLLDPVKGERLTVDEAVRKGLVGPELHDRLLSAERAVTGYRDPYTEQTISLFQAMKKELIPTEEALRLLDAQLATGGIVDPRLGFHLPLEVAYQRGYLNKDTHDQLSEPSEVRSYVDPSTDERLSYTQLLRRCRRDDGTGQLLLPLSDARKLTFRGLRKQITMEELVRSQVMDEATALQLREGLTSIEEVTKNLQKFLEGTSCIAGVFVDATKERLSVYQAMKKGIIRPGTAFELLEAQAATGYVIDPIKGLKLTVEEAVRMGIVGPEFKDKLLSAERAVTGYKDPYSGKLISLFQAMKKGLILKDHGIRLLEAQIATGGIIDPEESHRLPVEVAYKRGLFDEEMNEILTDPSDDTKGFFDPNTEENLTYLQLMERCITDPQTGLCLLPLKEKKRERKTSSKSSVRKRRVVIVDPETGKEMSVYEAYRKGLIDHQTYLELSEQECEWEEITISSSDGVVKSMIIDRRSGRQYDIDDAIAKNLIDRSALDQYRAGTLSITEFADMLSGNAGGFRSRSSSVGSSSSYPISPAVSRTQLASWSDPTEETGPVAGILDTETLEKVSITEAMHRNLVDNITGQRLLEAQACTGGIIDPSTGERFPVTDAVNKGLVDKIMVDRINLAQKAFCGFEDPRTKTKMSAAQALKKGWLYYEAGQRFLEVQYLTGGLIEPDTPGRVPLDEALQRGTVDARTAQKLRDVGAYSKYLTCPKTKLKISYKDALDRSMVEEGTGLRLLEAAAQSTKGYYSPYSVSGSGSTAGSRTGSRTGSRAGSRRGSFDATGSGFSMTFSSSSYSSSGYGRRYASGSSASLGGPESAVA
Chain of UniProt P50395 (P50395 whole entry): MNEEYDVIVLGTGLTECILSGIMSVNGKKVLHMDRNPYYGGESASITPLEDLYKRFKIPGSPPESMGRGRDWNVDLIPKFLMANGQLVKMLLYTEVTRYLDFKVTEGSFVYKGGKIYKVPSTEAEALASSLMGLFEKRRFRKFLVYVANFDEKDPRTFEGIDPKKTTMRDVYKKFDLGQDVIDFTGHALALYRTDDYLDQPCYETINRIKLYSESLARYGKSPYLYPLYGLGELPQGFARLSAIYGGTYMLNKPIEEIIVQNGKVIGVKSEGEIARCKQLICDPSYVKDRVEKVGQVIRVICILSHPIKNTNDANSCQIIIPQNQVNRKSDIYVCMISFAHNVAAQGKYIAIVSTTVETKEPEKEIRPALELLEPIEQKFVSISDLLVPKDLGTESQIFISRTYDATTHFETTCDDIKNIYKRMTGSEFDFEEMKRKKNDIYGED

Row | Target | lysine labeling ratio R10:1
1 | UniProt Q15149 (lysine site: K1626) | 2.37
2 | GDI2 (lysine site: K435) (UniProt P50395) | 4.66
3 | ALCAM (lysine site: K76) (UniProt Q13740) | 6.62
4 | MSN (lysine site: K63) (UniProt P26038) | 1.1 (active)
5 | FOLR1 (lysine site: K52) (UniProt P15328) | 12.6
6 | ITGA6 (lysine site: K680) (UniProt P23229) | 2.82
7 | PCBP2 (lysine site: K309) (UniProt Q15366) | 3.28
8 | CANX (lysine site: K118) (UniProt P27824) | 2.15
9 | HSP90B1 (lysine site: K75) (UniProt P14625) | 1.47 (active)
10 | FAT4 (lysine site: K4224) (UniProt Q6V0I7) | 5.49
11 | ITGA2 (lysine site: K1046) (UniProt P17301) | 6.48
12 | HNRNPM (lysine site: K716) (UniProt P52272) | 1.35 (active)
13 | FRAS1 (lysine site: K2521) (UniProt Q86XX4) | 2.03
14 | HMOX1 (lysine site: K39) (UniProt P09601) | 1.45 (active)
15 | HSP90B1 (lysine site: K633) (UniProt P14625) | 3.03
16 | CALD1 (lysine site: K577) (UniProt Q05682) | 1.1 (active)
17 | PTGFRN (lysine site: K752) (UniProt Q9P2B2) | 3.57
18 | UniProt Q9HDC9 (lysine site: K356) | 2.37
19 | LMO7 (lysine site: K1248) (UniProt Q8WWI1) | 0.993 (active)
20 | EEF2 (lysine site: K572) (UniProt P13639) | 2.79

Row | Target | lysine labeling ratio R10:1
21 | M6PR (lysine site: K44) (UniProt P20645) | 2.9
22 | UniProt Q15149 (lysine site: K300) | 2.94
23 | KIRREL (lysine site: K67) (UniProt Q96J84) | 0.92 (active)
24 | PRDX5 (lysine site: K146) (UniProt P30044) | 1.62 (active)
25 | UniProt P25705 (lysine site: K167) | 2.05
26 | UniProt P54851 (lysine site: K126) | 3.69
27 | DDR1 (lysine site: K30) (UniProt Q08345) | 1.33 (active)
28 | LMO7 (lysine site: K1405) (UniProt Q8WWI1) | 1.4 (active)
29 | LAMB1 (lysine site: K1708) (UniProt P07942) | 3.33
30 | UniProt P62273 (lysine site: K13) | 1.45 (active)
31 | FLNA (lysine site: K2387) (UniProt P21333) | 11.9
32 | FRAS1 (lysine site: K549) (UniProt Q86XX4) | 4.59
33 | UniProt Q9UHN6 (lysine site: K376) | 3.02
34 | UniProt Q15149 (lysine site: K746) | 2.49
35 | MYO1C (lysine site: K781) (UniProt O00159) | 1.34 (active)
36 | HSPG2 (lysine site: K4023) (UniProt P98160) | 5.16
37 | L1CAM (lysine site: K530) (UniProt P32004) | 7.51
38 | UniProt P62249 (lysine site: K4) | 5.53
39 | CCT6A (lysine site: K530) (UniProt P40227) | 4.16
40 | UniProt Q9UHN6 (lysine site: K1262) | 2.6
